# Data published in the supplement of paper PMC10849652.
# Of roughly 8,800 targets only a part is listed; those with a hit were picked by preference. About 0.5% of all pairs of compound and target were hits. Values without a mark were called inactive.
# Legend:
# Experiment in all cases: log2 fold change, soluble protein after heating vs DMSO (PISA); higher = thermal stabilisation; K562 lysate, 10 uM; active = over 0.2 and 3.5 SD of the protein, either way, in both replicates (recomputed)
# ibrutinib = compound: C=CC(=O)N1CCC[C@@H](n2nc(-c3ccc(Oc4ccccc4)cc3)c3c(N)ncnc32)C1 [ibrutinib]
# Method in brief: (§1)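 To prepare the extract, K562 pellets were dounce-homogenised in PBS pH 7.4 with 1 mM MgCl2, giving crude material at 1 mg/mL protein. This was treated with 10 μM compound for 30 min, then heated in aliquots for 3 min over 48°C-58°C before pooling and addition of NP-40 to 0.5% at 4°C. Centrifugation at 21,000xg for 90 min left soluble protein in the supernatant, which TMTpro 16plex LC-MS/MS quantified with equalised channel sums. Results are log-two fold changes in thermal stability compared with solvent controls, from duplicates.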
# [1] = compound: CC(=O)c1cnc2ccc(-c3cc(Cl)c(O)c(Cl)c3)nc2c1N[C@H]1CC[C@H](CN(C)C)CC1
# Method in brief: as §1
# ralimetinib = compound: CC(C)(C)Cn1c(N)nc2ccc(-c3[nH]c(C(C)(C)C)nc3-c3ccc(F)cc3)nc21 [ralimetinib]
# Method in brief: as §1
# [2] = compound: CC(C)(O)CC(=O)NCCn1ccc2ncnc(Nc3ccc(Oc4cccc(C(F)(F)F)c4)c(Cl)c3)c21
# Method in brief: as §1
# [3] = compound: CC(C)C1=C2N=C(C=C(N2N=C1)NCC3=CC=CC=C3)NCCCCCCN
# Method in brief: as §1
# [4] = compound: CC1=C(C(CC(=O)N1)C2=CC=C(C=C2)C(F)(F)F)C(=O)NC3=C(C=C4C(=C3)C=NN4)F
# Method in brief: as §1
# [5] = compound: CC1=C(C2=C(C=C1)C(=O)C3=CC=CC=C3N2CCCN)C
# Method in brief: as §1
# [6] = compound: CC1=C(C=C(C=C1)NC(=O)C2=CC(=CC=C2)C(C)(C)C#N)NC3=CC4=C(C=C3)N=CN(C4=O)C
# Method in brief: as §1
# [7] = compound: CC1=C(C=C(C=C1)NC(=O)C2=CC(=CC=C2)N(C)C)NC(=O)C3=CC=C(C=C3)O
# Method in brief: as §1
# [8] = compound: CC1=CC=C(C=C1)SC2=C3C=C(SC3=CN=C2)C(=O)N
# Method in brief: as §1
# vemurafenib = compound: CCCS(=O)(=O)Nc1ccc(F)c(C(=O)c2c[nH]c3ncc(-c4ccc(Cl)cc4)cc23)c1F [vemurafenib]
# Method in brief: as §1
# [9] = compound: CCCS(=O)(=O)Nc1ccc(F)c(C(=O)c2c[nH]c3ncc(Cl)cc23)c1F
# Method in brief: as §1
# barasertib = compound: CCN(CCCOc1ccc2c(Nc3cc(CC(=O)Nc4cccc(F)c4)[nH]n3)ncnc2c1)CCOP(=O)(O)O [barasertib]
# Method in brief: as §1
# [10] = compound: CC[C@@H]1C(=O)N(C)c2cnc(Nc3ccc(C(=O)NC4CCN(C)CC4)cc3OC)nc2N1C1CCCC1
# Method in brief: as §1
# volasertib = compound: CC[C@@H]1C(=O)N(C)c2cnc(Nc3ccc(C(=O)N[C@H]4CC[C@H](N5CCN(CC6CC6)CC5)CC4)cc3OC)nc2N1C(C)C [volasertib]
# Method in brief: as §1
# [11] = compound: CCn1c(C(=O)N(C2CC2)C2CC2)cc2c3c(ncn3C)c(Nc3cc(C)n(C)n3)nc21
# Method in brief: as §1
# [12] = compound: CCn1cc(-c2ccnc3[nH]c(-c4cccc(CN(C)C)c4)cc23)c(-c2ccc(NC(=O)N(C)C)cc2)n1
# Method in brief: as §1
# [13] = compound: CN1CCC(CNc2ccc3ncc(-c4cccc(OC(F)(F)F)c4)n3n2)CC1
# Method in brief: as §1
# saracatinib = compound: CN1CCN(CCOc2cc(OC3CCOCC3)c3c(Nc4c(Cl)ccc5c4OCO5)ncnc3c2)CC1 [saracatinib]
# Method in brief: as §1
# sotrastaurin = compound: CN1CCN(c2nc(C3=C(c4c[nH]c5ccccc45)C(=O)NC3=O)c3ccccc3n2)CC1 [sotrastaurin]
# Method in brief: as §1
# Sequence of UniProt Q9BRS2 (Q9BRS2 whole entry, looked up): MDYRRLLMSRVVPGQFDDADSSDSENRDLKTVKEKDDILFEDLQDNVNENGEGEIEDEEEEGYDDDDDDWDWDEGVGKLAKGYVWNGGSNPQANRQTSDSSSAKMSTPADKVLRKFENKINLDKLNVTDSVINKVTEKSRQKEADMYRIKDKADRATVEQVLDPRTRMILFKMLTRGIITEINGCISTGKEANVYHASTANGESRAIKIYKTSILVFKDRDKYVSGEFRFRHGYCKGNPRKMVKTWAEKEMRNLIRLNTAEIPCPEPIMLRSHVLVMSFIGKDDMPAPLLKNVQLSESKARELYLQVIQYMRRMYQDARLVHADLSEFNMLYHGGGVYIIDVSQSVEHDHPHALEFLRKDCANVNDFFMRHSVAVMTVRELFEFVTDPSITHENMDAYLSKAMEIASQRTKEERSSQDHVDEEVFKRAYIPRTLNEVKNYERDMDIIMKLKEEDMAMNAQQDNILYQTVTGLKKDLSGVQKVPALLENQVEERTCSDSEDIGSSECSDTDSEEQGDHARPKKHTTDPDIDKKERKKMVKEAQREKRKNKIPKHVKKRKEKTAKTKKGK
# Sequence of UniProt Q9H1K0 (Q9H1K0 whole entry, looked up): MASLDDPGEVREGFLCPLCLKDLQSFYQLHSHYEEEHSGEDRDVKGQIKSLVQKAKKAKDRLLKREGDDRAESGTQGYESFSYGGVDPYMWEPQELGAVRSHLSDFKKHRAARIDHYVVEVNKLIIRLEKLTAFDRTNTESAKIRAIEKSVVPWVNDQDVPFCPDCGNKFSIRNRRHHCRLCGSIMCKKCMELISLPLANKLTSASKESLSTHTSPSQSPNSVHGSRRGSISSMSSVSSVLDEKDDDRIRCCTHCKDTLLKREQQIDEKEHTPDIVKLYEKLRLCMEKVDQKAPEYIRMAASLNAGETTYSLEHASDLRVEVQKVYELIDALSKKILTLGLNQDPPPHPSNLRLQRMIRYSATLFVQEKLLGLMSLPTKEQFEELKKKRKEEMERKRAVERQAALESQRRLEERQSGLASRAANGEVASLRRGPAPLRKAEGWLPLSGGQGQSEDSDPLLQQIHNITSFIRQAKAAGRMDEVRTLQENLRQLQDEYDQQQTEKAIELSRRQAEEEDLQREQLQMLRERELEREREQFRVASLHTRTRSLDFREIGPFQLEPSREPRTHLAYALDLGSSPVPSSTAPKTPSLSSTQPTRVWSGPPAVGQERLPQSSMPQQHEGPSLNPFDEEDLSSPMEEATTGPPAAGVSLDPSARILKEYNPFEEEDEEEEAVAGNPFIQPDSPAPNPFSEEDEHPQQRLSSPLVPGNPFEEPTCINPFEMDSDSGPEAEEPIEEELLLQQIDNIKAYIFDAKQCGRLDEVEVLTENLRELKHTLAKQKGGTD
# Sequence of UniProt Q53S08 (Q53S08 whole entry, looked up): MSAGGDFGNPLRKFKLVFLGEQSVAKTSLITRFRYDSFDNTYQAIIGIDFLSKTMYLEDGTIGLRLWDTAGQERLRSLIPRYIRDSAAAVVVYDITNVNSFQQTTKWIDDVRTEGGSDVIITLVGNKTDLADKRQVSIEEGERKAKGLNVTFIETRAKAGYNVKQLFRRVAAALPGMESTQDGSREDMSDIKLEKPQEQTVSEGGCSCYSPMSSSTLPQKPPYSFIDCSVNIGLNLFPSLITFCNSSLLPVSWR
# Sequence of UniProt Q15287 (Q15287 whole entry, looked up): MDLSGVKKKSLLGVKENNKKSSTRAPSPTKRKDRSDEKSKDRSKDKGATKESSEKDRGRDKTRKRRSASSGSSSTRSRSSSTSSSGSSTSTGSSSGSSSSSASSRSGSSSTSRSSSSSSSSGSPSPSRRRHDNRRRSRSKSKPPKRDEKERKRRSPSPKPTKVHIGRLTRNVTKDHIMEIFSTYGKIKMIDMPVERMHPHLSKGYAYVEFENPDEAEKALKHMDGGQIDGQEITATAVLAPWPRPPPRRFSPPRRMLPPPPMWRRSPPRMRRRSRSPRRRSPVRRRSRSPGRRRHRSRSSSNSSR
# Sequence of UniProt Q00765 (Q00765 whole entry, looked up): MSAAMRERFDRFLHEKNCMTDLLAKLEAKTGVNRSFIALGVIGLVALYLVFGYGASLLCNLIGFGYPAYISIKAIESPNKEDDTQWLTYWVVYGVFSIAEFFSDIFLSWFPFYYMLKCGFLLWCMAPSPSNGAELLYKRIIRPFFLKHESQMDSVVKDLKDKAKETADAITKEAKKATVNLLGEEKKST
# Sequence of UniProt Q99708 (Q99708 whole entry, looked up): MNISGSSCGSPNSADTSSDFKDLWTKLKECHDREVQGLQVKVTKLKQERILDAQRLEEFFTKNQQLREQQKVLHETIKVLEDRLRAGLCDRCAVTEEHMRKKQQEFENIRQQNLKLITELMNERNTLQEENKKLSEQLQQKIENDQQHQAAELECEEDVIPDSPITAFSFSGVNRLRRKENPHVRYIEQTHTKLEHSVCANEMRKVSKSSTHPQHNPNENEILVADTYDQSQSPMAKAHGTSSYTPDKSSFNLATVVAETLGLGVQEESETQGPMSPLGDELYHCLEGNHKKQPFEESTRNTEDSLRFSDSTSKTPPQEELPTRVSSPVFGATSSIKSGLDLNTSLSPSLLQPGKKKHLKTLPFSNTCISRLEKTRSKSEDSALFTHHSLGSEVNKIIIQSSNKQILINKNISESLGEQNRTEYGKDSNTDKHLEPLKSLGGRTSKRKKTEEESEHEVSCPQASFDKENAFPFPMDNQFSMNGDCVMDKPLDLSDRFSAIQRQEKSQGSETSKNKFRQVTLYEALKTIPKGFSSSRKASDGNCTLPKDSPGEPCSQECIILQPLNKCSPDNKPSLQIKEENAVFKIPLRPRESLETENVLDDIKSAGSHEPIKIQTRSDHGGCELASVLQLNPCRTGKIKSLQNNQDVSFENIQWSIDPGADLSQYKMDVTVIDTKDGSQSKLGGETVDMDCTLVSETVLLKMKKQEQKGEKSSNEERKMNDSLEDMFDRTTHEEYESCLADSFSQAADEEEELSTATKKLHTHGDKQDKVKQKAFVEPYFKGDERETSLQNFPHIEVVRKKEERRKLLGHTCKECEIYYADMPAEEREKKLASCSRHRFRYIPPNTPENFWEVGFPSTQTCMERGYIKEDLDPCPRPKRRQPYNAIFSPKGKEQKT
# Sequence of UniProt Q96HR9 (Q96HR9 whole entry, looked up): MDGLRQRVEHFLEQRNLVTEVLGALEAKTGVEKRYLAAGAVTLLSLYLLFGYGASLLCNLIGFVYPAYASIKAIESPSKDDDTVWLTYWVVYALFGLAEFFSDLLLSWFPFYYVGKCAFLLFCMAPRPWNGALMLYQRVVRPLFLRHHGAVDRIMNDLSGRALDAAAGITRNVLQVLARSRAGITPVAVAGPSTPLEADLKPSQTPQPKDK
# Sequence of UniProt Q99442 (Q99442 whole entry, looked up): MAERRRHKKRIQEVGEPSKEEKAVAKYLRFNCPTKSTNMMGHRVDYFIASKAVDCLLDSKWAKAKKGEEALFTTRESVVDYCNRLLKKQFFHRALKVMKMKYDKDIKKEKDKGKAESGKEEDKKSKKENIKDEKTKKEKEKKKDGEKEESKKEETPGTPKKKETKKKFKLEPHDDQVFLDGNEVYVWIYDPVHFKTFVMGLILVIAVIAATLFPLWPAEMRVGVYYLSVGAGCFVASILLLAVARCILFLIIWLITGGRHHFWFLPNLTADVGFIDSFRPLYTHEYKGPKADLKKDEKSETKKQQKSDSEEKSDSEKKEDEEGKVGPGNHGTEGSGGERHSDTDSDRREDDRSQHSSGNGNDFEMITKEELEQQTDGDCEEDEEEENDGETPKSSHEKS
# Sequence of UniProt P35250 (P35250 whole entry, looked up): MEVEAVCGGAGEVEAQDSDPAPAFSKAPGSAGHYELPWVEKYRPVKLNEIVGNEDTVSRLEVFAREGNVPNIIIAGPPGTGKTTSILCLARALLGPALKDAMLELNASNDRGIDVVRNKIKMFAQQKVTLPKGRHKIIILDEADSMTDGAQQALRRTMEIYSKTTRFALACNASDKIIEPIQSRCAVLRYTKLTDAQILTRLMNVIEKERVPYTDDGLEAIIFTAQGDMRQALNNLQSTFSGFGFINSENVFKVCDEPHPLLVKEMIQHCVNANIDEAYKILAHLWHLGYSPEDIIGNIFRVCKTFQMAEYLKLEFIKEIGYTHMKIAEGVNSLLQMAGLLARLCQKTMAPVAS
# Sequence of UniProt P31040 (P31040 whole entry, looked up): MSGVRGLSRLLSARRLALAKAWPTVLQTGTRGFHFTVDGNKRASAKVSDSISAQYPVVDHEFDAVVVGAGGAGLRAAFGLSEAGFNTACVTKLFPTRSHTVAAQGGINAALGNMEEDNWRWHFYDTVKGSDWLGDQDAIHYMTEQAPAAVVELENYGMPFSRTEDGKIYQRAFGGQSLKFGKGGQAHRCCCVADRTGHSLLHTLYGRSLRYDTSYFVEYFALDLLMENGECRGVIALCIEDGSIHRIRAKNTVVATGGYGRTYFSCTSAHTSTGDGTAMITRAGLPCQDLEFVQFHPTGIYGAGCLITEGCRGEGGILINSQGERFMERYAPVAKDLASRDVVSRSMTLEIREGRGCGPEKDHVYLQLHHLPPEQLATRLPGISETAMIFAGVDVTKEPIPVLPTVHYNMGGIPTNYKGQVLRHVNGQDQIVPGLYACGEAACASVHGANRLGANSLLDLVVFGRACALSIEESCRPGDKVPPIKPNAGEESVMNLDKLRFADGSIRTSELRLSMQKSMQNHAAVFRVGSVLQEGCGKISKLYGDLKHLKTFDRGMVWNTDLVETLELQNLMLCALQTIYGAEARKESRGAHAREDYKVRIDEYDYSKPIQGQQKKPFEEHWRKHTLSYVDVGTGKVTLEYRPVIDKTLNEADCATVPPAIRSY
# Sequence of UniProt Q99643 (Q99643 whole entry, looked up): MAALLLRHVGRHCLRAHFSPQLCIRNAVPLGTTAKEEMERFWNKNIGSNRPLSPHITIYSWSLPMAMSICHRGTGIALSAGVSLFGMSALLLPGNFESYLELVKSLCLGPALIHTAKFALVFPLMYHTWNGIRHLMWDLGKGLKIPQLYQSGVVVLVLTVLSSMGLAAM
Target,log2 fold change (ibrutinib),log2 fold change [1],log2 fold change (ralimetinib),log2 fold change [2],log2 fold change [3],log2 fold change [4],log2 fold change [5],log2 fold change [6],log2 fold change [7],log2 fold change [8],log2 fold change (vemurafenib),log2 fold change [9],log2 fold change (barasertib),log2 fold change [10],log2 fold change (volasertib),log2 fold change [11],log2 fold change [12],log2 fold change [13],log2 fold change (saracatinib),log2 fold change (sotrastaurin)
RPL8 (UniProt P62917),0.031,0.007,0.01,-0.002,-0.008,0.012,-0.045,-0.076,-0.013,0.011,-0.055,0.013,-0.042,-0.09,-0.012,0.021,0.208,-0.014,-0.009,-0.038
RBM8A (UniProt Q9Y5S9),-0.001,-0.016,-0.011,0.057,-0.038,-0.004,0.066,-0.101,0.035,0.027,-0.086,-0.045,0.027,-0.091,-0.016,0.047,0.35,-0.198,-0.043,0.047
RFC2 (UniProt P35250),0.009,0.018,0.036,0.044,-0.002,-0.001,0.011,0.008,0.048,-0.001,-0.043,0.007,0.038,-0.095,-0.09,0.024,-0.068,0.023,-0.005,0.03
SBF1 isoform 4 (UniProt O95248),0.086,0.116,0,-0.021,-0.079,0.045,-0.039,-0.012,0.054,0.079,0.118,0.012,0.033,0.071,-0.111,0.014,-0.107,0.029,0.062,0
RBSN (UniProt Q9H1K0),0.018,0.043,-0.014,-0.007,0.043,0.025,-0.032,0.044,0.003,0.035,0.051,0.01,0.023,0.035,-0.087,0.006,-0.075,0.038,0.023,-0.019
REEP5 (UniProt Q00765),0.043,0.004,-0.014,-0.01,-0.037,0.017,-0.039,0.004,-0.016,-0.042,-0.008,-0.006,-0.008,0.073,0.023,0.027,-0.051,0.026,0.017,-0.02
RIOK1 (UniProt Q9BRS2),0.006,0.251,0.002,-0.003,-0.005,0.004,-0.009,0.015,-0.009,0.249,0.021,0.023,0.001,0.02,-0.093,0.004,0.017,0.057,0.032,0.001
RNPS1 (UniProt Q15287),0.04,0.042,0.007,0.006,0.005,0.138,0.003,-0.057,-0.032,-0.032,-0.03,0.001,-0.008,-0.175,0.043,-0.022,0.02,0.077,-0.04,-0.003
RPS9 (UniProt P46781),-0.02,0.015,0.016,0.026,-0.007,-0.038,-0.095,-0.048,0.006,0.043,-0.037,-0.01,-0.003,-0.074,-0.005,0.03,0.302 (active),-0.063,0,-0.023
RPS6KA1 (UniProt Q15418),0.047,0.555 (active),0.32,-0.077,-0.011,-0.032,-0.035,-0.043,-0.052,-0.023,-0.037,-0.004,-0.006,0.037,0.029,0.019,-0.004,0.116,0.101,0.103
RAB6D (UniProt Q53S08),0,0.013,-0.011,-0.087,0.014,-0.113,-0.057,0.009,0.009,-0.026,0.005,-0.033,0.15,0.289 (active),0.033,-0.049,-0.065,0.018,-0.053,-0.025
SDHC (UniProt Q99643),0.033,-0.012,0.064,-0.035,-0.05,-0.015,-0.013,-0.026,0.023,0.044,-0.035,-0.022,0.031,-0.089,0.044,0.04,-0.307 (active),0.156,0.063,0.062
SDHA (UniProt P31040),-0.015,0,0.043,0.049,-0.01,0.004,0.008,0.014,-0.015,0.002,0.042,0.018,-0.032,-0.004,0.002,-0.003,-0.022,0.02,-0.02,0.005
REEP6 (UniProt Q96HR9),-0.026,-0.026,0.018,-0.029,-0.067,-0.006,-0.066,0.084,0.055,0.038,0.072,0.021,0.093,-0.022,0.077,0,-0.358 (active),0.072,0.094,0.017
SEC62 (UniProt Q99442),0.002,-0.027,-0.032,-0.058,0.02,0.013,-0.006,0.022,0.002,-0.015,-0.024,0.039,0.027,0.017,0.011,0,0.373 (active),-0.12,-0.011,-0.04
RBBP8 isoform 2 (UniProt Q99708),-0.204,0.005,-0.086,0.011,-0.006,0.003,-0.018,-0.066,-0.006,-0.143,0.002,0.182,-0.013,0.079,-0.019,-0.065,0.065,-0.021,0.018,-0.017
